The panel holds about 83,000 compounds, 20% with a hit somewhere; the sample as a whole holds those more often.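 Cell lines were cultured in 96-well plates, exposed to a single compound concentration, and assessed for percent growth 48 hours later.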 The source made the active and inactive calls. How the source made its calls: active means growth percent below 10; inactive means the rest.
Key:
Test in all cases: NCI-60 one-dose screen, 48 h (100 = growth as untreated, 0 = no growth, -100 = all killed)
[1] = test system: SR leukemia; details: 10 µM unless noted
[2] = test system: RPMI-8226 leukemia; details: 10 µM unless noted
[3] = test system: OVCAR-5 ovarian; details: 10 µM unless noted
[4] = test system: OVCAR-4 ovarian; details: 10 µM
[5] = test system: SK-OV-3 ovarian; details: 10 µM unless noted
[6] = test system: IGROV1 ovarian; details: 10 µM unless noted
[7] = test system: OVCAR-3 ovarian; details: 10 µM unless noted
[8] = test system: NCI/ADR-RES ovarian; details: 10 µM unless noted
[9] = test system: T-47D breast; details: 10 µM unless noted
[10] = test system: BT-549 breast; details: 10 µM unless noted
[11] = test system: MDA-MB-435 melanoma; details: 10 µM unless noted
[12] = test system: SW-620 colon; details: 10 µM unless noted
[13] = test system: MCF7 breast; details: 10 µM unless noted
[14] = test system: HCT-116 colon; details: 10 µM unless noted
[15] = test system: HCC-2998 colon; details: 10 µM unless noted
[16] = test system: KM12 colon; details: 10 µM unless noted
[17] = test system: HS 578T breast; details: 10 µM unless noted

Measured: growth

COc1cc(C)cc2oc3oc(=O)c(C(=O)c4cc5cc(Br)ccc5o4)cc3c(=O)c12
inactive: [1] 102% | [2] 120% | [3] 98.9% | [4] 110% | [5] 114% | [6] 92.8% | [7] 107% | [8] 110% | [9] 107% | [10] 100% | [11] 104% | [12] 101% | [13] 101% | [14] 99.7% | [15] 110% | [16] 107%

COC(=O)[C@]1(C)CC[C@]2(C)CC[C@]3(C)C(=CC(=O)[C@@H]4[C@@]5(C)CCC(=O)NC(C)(C)[C@@H]5CC[C@]43C)[C@@H]2C1
inactive: [1] 32.7% [100 µM]
active: [2] -44.5% [100 µM] | [3] -60.8% [100 µM] | [5] -16.8% [100 µM] | [6] -55.5% [100 µM] | [7] -70.4% [100 µM] | [17] -30.4% [100 µM] | [8] -71.9% [100 µM] | [9] -10.7% [100 µM] | [10] -78.6% [100 µM] | [11] -48.8% [100 µM] | [12] -54.8% [100 µM] | [13] -49.7% [100 µM] | [14] -72.5% [100 µM] | [15] -89.2% [100 µM] | [16] -80.1% [100 µM]

CN(C)C(=S)Sc1ccc([N+](=O)[O-])cc1[N+](=O)[O-]
active: [1] 7.64% | [6] 1.54% | [7] 1.07% | [9] -34.7% | [12] -63.1% | [13] 0.536% | [14] -54.4%
inactive: [2] 27.7% | [3] 72.9% | [4] 20.8% | [5] 93.1% | [17] 97.5% | [8] 40.8% | [11] 44.4% | [15] 88.9% | [16] 49.1%

COc1ccc(C2NC(=O)C(C#N)c3c2sc2c(F)cccc32)cc1 (stereo not given)
active: [7] 0.617% | [11] -9.11%
inactive: [1] 22.2% | [2] 63.2% | [3] 85.6% | [4] 71.4% | [5] 63.2% | [6] 41.1% | [8] 27.3% | [9] 80.2% | [10] 56.4% | [12] 24.4% | [13] 32.7% | [14] 37.5% | [15] 91.5% | [16] 41%

O=C1Cc2c(sc3c(F)cccc23)C(c2ccccc2[N+](=O)[O-])N1 (stereo not given)
inactive: [1] 99.4% | [2] 95.4% | [3] 108% | [4] 93% | [5] 93.1% | [6] 63.5% | [7] 97.9% | [9] 78.6% | [10] 99.6% | [11] 108% | [12] 79.3% | [13] 81.4% | [14] 85.9% | [15] 119% | [16] 100%

O=C(Nc1ccc(F)cc1)c1ccccc1
inactive: [1] 88.8% | [2] 102% | [3] 105% | [4] 100% | [5] 112% | [6] 110% | [17] 107% | [9] 104% | [10] 84.8% | [11] 97.3% | [12] 101% | [13] 96% | [14] 103% | [15] 109% | [16] 104%

O=C(Oc1ccc(Cl)cc1[N+](=O)[O-])Oc1ccc(Cl)cc1[N+](=O)[O-]
inactive: [1] 82.1% | [2] 100% | [3] 108% | [4] 119% | [5] 120% | [7] 119% | [17] 104% | [8] 119% | [9] 115% | [10] 119% | [11] 120% | [12] 109% | [13] 103% | [14] 113% | [15] 108% | [16] 106%
